Screens deposited in PubChem by National Center for Advancing Translational Sciences (NCATS).
TRPV1 PAM: human TRPV1 potentiation; Q8NER1; TRPV1-expressing cells, Fluo-8 calcium influx, capsaicin EC20 potentiation; potentiation, % at 8.33 µM; actives 0.02% (n = 320,000); in the data active = potentiation above about 80%; inconclusive = between about 30% and that limit
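Fluo-8 calcium influx in TRPV1-expressing cells, kinetic read (ex 480/em 520 nm). Compound added and read 3 min for agonist activity, followed by capsaicin at EC20 final and 2 min further read for enhancement.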
KCNH2 WT inh: KCNH2 (human, wildtype) channel inhibition; Q12809; U2OS, BacMam KCNH2, thallium flux FluxOr; stronger effect = lower value; activity change, % at 1.84 µM; actives 0.37% (n = 340,000);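 active = maximum activity change below -70%; inconclusive = maximum activity change between -70% and -50%; inactive = maximum activity change above -50%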
Target sequence (Q12809 whole entry, looked up): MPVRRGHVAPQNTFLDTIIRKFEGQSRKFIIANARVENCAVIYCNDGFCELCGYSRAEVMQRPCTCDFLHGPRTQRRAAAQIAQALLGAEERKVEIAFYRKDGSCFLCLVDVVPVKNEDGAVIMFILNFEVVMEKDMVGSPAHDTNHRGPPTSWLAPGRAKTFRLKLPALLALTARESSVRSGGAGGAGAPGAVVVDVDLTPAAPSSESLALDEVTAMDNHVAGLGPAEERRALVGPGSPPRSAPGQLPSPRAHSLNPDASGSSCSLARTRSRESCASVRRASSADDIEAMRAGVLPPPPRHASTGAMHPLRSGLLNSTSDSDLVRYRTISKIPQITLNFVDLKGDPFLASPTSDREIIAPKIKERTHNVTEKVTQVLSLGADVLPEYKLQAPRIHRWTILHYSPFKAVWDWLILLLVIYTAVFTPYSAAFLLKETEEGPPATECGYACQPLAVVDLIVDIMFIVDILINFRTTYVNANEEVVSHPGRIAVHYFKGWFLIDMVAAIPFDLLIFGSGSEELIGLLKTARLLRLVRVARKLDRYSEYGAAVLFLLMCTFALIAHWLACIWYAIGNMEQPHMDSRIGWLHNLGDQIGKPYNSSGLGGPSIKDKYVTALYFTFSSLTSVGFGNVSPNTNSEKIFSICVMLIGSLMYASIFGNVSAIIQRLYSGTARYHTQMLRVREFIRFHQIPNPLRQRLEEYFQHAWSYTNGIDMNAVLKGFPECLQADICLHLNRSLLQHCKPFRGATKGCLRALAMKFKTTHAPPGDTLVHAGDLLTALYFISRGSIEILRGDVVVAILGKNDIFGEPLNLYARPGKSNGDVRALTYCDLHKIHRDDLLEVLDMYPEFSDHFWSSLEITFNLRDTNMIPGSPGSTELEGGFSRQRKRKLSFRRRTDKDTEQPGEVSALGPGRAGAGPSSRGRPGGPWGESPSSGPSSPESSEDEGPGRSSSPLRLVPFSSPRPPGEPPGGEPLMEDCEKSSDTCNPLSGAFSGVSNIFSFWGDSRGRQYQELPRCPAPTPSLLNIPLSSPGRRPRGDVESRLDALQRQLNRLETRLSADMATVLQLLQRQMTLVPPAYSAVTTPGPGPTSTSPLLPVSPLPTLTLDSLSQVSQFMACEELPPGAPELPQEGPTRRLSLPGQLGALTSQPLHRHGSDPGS
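U2OS cells were transduced with wild-type KCNH2 virus (2.03 x 10^8 / mL) for 4 h at room temperature, then cultured overnight at 37 C. Thallium flux was read with FluxOr dye. Rate constants were normalized to DMSO controls.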
TRPV1 ag: agonists of human vanilloid receptor 1 (TRPV1); TRPV1-expressing cells, Fluo-8 calcium influx, agonist mode; activation, % at 8.33 µM; actives 0.19% (n = 320,000); in the data active = activation above about 80%; inconclusive = between about 30% and that limit
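Fluo-8 calcium influx in TRPV1-expressing cells, kinetic read (ex 480/em 520 nm). Compound added and read 3 min for agonist activity, followed by capsaicin at EC20 final and 2 min further read for enhancement.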
KCNH2 3.1 block: blocks the human KCNH2 3.1 channel isoform; U2OS KCNH2 3.1, thallium flux FluxOr; stronger effect = lower value; activity change, % (tested at about 1.8 µM); actives 0.95% (n = 340,000); AID 720553;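 active = maximum activity change below -70%; inconclusive = maximum activity change from -70% to -50%; inactive = maximum activity change above -50%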;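 note: thallium influx rate constant from kinetic fluorescence after stimulation buffer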
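We transduce U2OS cells with the mutant 3.1 virus, culture them overnight, load FluxOr with Red40 quencher for 45 min, then add stimulation buffer and read kinetically for 2 min to derive a normalized rate constant.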
Numbers stand for hits; - = inactive; ? = inconclusive; . = not tested or not shown. Compounds with a hit are over-represented: about 1.2% of the library has one in this group of screens.

SMILES | TRPV1 PAM | KCNH2 WT inh | TRPV1 ag | KCNH2 3.1 block
O=C(Cc1cccs1)Nc1cccc(-c2ccc3nncn3n2)c1 | 84.6 | - | - | -
CN(CCC1CCCCO1)C(=O)CCc1nnc(C2CCCCC2)o1 (stereo unspecified) | - | - | - | -
Cc1ccc(Nc2nc(-c3c(C)nc4ccccn34)cs2)cc1 | - | - | - | -78
OCC1(CCOc2ccccc2)CCN(CC2=Cc3cc(Cl)ccc3OC2)CC1 | - | - | - | -72
CCCN1C(=O)/C(=C\C=C2/Sc3ccccc3N2CCO)SC1=S | - | - | - | -81
CCOc1ccc(CC(=O)N2CCN=C2SC)cc1 | - | - | - | -
O=C1NN(c2ccccc2)C(=O)C2C3C=CC(C4CC34)C12 (stereo unspecified) | - | -147 | - | -
CCCc1nc(-c2ccccc2)c(-c2ccc(OC)c(OC)c2)c(=O)[nH]1 | - | - | - | -
Cc1ccc(Sc2ncccc2COC(=O)NC(C)C)cc1 | - | - | - | -
Cc1c(C(=O)NCCSCc2ccccc2)cccc1[N+](=O)[O-] | - | - | ? | -76.8
Cc1cc2c(c(=O)o1)C1O[C@](c3ccsc3)(Cc3cc(C#N)ccc31)O2 | - | . | - | .
O=C(c1ccco1)N1CCN(S(=O)(=O)c2ccc(Br)cc2)CC1 | - | - | - | -
CC(NC(=O)c1ccccc1NC(=O)c1ccccc1)C(=O)N1CCOCC1 (stereo unspecified) | - | - | 80.2 | -
N/C(=N\N=C/c1ccc(Br)cc1)N/N=C\c1ccc(Br)cc1 | - | - | - | ?
CSc1ccc2c(c1)C(N1CCN(C)CC1)Cc1ccc(F)cc1S2 (stereo unspecified) | . | ? | . | -94
CS(=O)(=O)NCCSCc1ccccc1 | - | - | - | -
CCc1ccc(NC(=O)c2cc(C)on2)cc1 | - | - | ? | -
O=c1[nH]cnc(O)c1C(c1ccc([N+](=O)[O-])cc1)c1c(O)nc[nH]c1=O | - | - | - | -180.8
CCOC(=O)N1CCN(Cc2nc(N)nc(Nc3ccc(Cl)cc3)n2)CC1 | - | - | - | -100
CCOCC(=O)Nc1cc(Cl)ccc1C | - | - | - | -
O=C(Cn1sc2ccccc2c1=O)NC12CC3CC(CC(C3)C1)C2 | - | - | - | -
Cc1cc(OCC(=O)Nc2ccc(N3CCN(C)CC3)cc2)ccc1Cl | - | - | - | -
C#CCOCCOCCOCCNc1nc(N2CCN(C(=O)Cn3cc(CCCCN)nn3)CC2)nc(N2CCN(C(=O)[C@H](C)n3cc(CCCN=C(N)N)nn3)CC2)n1 | - | . | - | .
O=C(c1ccco1)N1CCN(S(=O)(=O)c2ccc(S(=O)(=O)NC3CC3)cc2)CC1 | - | - | - | -82.8
O=C(c1ccc(Cl)cc1)N1CCN(c2ccnc3cc(Cl)ccc23)CC1 | - | - | ? | -87
SMILES | TRPV1 PAM | KCNH2 WT inh | TRPV1 ag | KCNH2 3.1 block
COc1ccc(C(=O)CNc2cccc(F)c2)cc1 | - | - | - | -91
CCN(Cc1ccccc1)c1ccc(N=Nc2nn(C)c(C)c2[N+](=O)[O-])cc1 | - | - | - | -
Cc1cc(N2CCN(S(=O)(=O)c3ccc(Cl)c(Cl)c3)CC2)c2ccccc2n1 | - | ? | - | -113.2
O=C(c1ccco1)N(CCCN1CCOCC1)c1nc(-c2ccc(Cl)cc2)cs1 | - | - | - | -
Fc1ccc2c(c1)Sc1ccc(Cl)cc1CC2N1CCN(CCC2OCCO2)CC1 (stereo unspecified) | . | - | . | -95.3
Cn1c(/C(C#N)=N/O)nc2ccccc21 | - | - | - | -
OCC[C@@H]1NCc2cc(CO)cc(-c3ccccc3)c21 | . | - | . | .
Cc1nc(NCCN2CCOCC2)c2oc3ccccc3c2n1 | - | - | - | -
CC(C)N(Cc1nnc(-c2ccc(Cl)cc2)o1)C(=O)c1cc2ccccc2o1 | - | - | - | -90.8
CCCCCCCC(=O)Nc1cc(C(=O)NCCC)ccc1N1CCC2(CC1)CC(c1ccccc1)=NO2 | - | -113 | - | -90
O=[N+]([O-])c1cc(-c2n[nH]c(-c3ccccc3)n2)cc([N+](=O)[O-])c1 | - | - | - | -78
CCN(CC1CCCN(CCc2cccc(F)c2)C1)C(=O)c1ccc(CSC)o1 (stereo unspecified) | - | - | - | -84
Nc1nc(-c2ccccc2Cl)cs1 | . | - | . | -71
CC1(C)NC(=O)N(CC(O)CNC23CC4CC(CC(C4)C2)C3)C1=O (stereo unspecified) | - | -99.9 | - | -
Cc1ccccc1CSCCNS(C)(=O)=O | - | - | - | -78.7
